Measured values published in PubChem BioAssay AID624156 (Broad Institute, 2012).
The whole screen tested about 46,000 compounds, of which about 900 (2%) were called active. Not shown: some 1% with an inconclusive outcome. The sample holds actives, similar compounds and a random draw of the others, so the mix is not that of the screen. Cut-off read from the data, not from the text of the source: active = ROS induction above about 79% (passing the limit was not always enough); inconclusive = no clear call, values can overlap the other calls.

test: ROS inducers in U2OS cancer cells, primary screen, cell-based, H2DCF-DA fluorescence (AID 624156); conditions: at 10 µM, hits give high values;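 note: 0% = DMSO vehicle median and 100% = reference compound median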

Row | SMILES | ROS induction (% of piperlongumine)
1 | NC(=O)c1c(NC(=O)c2cnn3c(C(F)F)cc(-c4ccccc4)nc23)sc2c1CCCC2 | 12.4% (inactive)
2 | O=C(Nc1nccs1)C1CCCN(C(=O)c2cnn(-c3ccccc3)c2-n2cccc2)C1 (configuration not stated) | 4.87% (inactive)
3 | C[C@@H]1CCCCO[C@@H](CN(C)C(=O)NC2CCCCC2)[C@@H](C)CN([C@H](C)CO)C(=O)c2cc(NC(=O)CCC(F)(F)F)ccc2O1 | 37.6% (inactive)
4 | C[C@H]1CN([C@@H](C)CO)C(=O)Cc2cc(NC(=O)Cc3ccccc3)ccc2O[C@@H]1CN(C)Cc1ccc(Cl)c(Cl)c1 | 88.2% (active)
5 | CC1CCCC(C)N1C(=O)c1cc2c(s1)-c1ccccc1OC2 (configuration not stated) | -1.02% (inactive)
6 | CC(C)NC(=O)c1ccc2c(c1)N(Cc1ccccc1)C(=O)CS2 | -7.88% (inactive)
7 | CCOC(=O)c1c(C)n(C)c2ccccc12 | -3.38% (inactive)
8 | C[C@@H]1CN([C@H](C)CO)C(=O)Cc2cc(NC(=O)Cc3ccccc3)ccc2O[C@@H]1CN(C)Cc1ccccc1 | 35.5% (inactive)
9 | CN(C)c1ccc(/C=C(\C#N)S(=O)(=O)c2ccccc2)cc1C#N | -4.92% (inactive)
10 | C[C@H]1CN([C@@H](C)CO)C(=O)Cc2cc(NS(=O)(=O)c3cccs3)ccc2O[C@@H]1CN(C)Cc1ccc(Oc2ccccc2)cc1 | 92.6% (active)
11 | Nc1ncnc2nc(N3CCCCC3)[nH]c12 | -11.8% (inactive)
12 | COC(=O)C(CC#Cc1ccc2c(c1)[C@]1(C(=O)N2)[C@H](c2ccc(O)cc2)N2[C@H](c3ccccc3)[C@H](c3ccccc3)OC(=O)[C@H]2[C@@H]1C(=O)NC[C@H](O)c1ccccc1)C(=O)OC | 16.4% (inactive)
13 | Cc1ccc(-n2c(SCC(=O)Nc3cccc(C)c3C)nc3ccccc3c2=O)cc1 | -0.837% (inactive)
14 | C=CCn1c(SCc2nnc(SCC(=O)c3ccc(Cl)cc3)o2)nnc1-c1ccccc1 | -1.34% (inactive)
15 | Cc1ccc2c(c1)c(-c1ccccc1)c(-c1ccccc1)n2CC(O)CNCc1ccco1 (configuration not stated) | 4.62% (inactive)
16 | Cc1ccc(CNC(=O)c2nc3c(nnn3Cc3ccco3)c(=O)[nH]2)cc1 | 27.5% (inactive)
17 | C[C@H]1CN([C@@H](C)CO)C(=O)Cc2cc(NS(=O)(=O)c3cn(C)cn3)ccc2O[C@H]1CN(C)C(=O)Nc1ccc(F)cc1 | 29.3% (inactive)
18 | Cc1cc(C(=O)Nc2cccc3c2O[C@@H](CN(C)Cc2ccc(C(=O)Nc4ccccc4N)cc2)[C@H](C)CN([C@@H](C)CO)C3=O)n(C)n1 | 29% (inactive)
19 | COc1ccc(C=NCc2ccc(OC)c(OC)c2)cc1OC | 12.4% (inactive)
20 | CC1CCN(S(=O)(=O)c2ccc(Cl)c(C(=O)Nc3ccccc3[N+](=O)[O-])c2)CC1 | -11.1% (inactive)
21 | COc1ccc(NS(=O)(=O)c2ccc3c4c(cccc24)C(=O)S3)cc1 | 35.7% (inactive)
22 | C=CCn1c(=S)sc2c(SCC(=O)N3CCc4ccccc43)ncnc21 | -9.07% (inactive)
23 | Cc1cccc(NC(=O)c2nnn(-c3cccc(C(F)(F)F)c3)c2N)c1 | -17.1% (inactive)
24 | C[C@H]1CN([C@@H](C)CO)C(=O)c2cc(NC(=O)Cc3cn(C)c4ccccc34)ccc2O[C@@H]1CN(C)Cc1ccc(Cl)c(Cl)c1 | 118% (active)

Row | SMILES | ROS induction (% of piperlongumine)
25 | Cc1ccc(NC(=O)c2ccc(CSc3ccccn3)cc2)c(C)c1 | -9.72% (inactive)
26 | O=C(Nc1cccc(-c2nc3ccccc3o2)c1)c1ccc(Br)cc1 | 4.05% (inactive)
27 | C[C@H]1CN([C@@H](C)CO)C(=O)c2cc(NC(=O)Cc3cn(C)c4ccccc34)ccc2O[C@H]1CN(C)Cc1ccc(Cl)c(Cl)c1 | 4.82% (inactive)
28 | C[C@@H]1CN([C@H](C)CO)C(=O)Cc2cc(NC(=O)Cn3cnnn3)ccc2O[C@@H]1CN(C)S(=O)(=O)c1ccc(F)cc1 | 3.99% (inactive)
29 | Cc1cc(Sc2nnc(C)s2)c2ccccc2n1 | 255% (active)
30 | Cc1noc(C)c1NC(=O)N(C)C[C@@H]1Oc2ccc(NC(=O)Nc3ccc(C(F)(F)F)cc3)cc2C(=O)N([C@H](C)CO)C[C@@H]1C | -6.13% (inactive)
31 | O=C(COC(=O)c1cc2ccccc2cc1O)c1ccc(OCc2ccccc2)cc1 | 6.42% (inactive)
32 | C=CCN(C(=O)Cc1ccc(OC)cc1)c1nnc(-c2ccc(Cl)cc2)s1 | -4.96% (inactive)
33 | CO[C@H]1O[C@H](CO)[C@@H](OC(=O)Nc2ccccc2-c2ccccc2)[C@H](OC(=O)Nc2ccccc2)[C@H]1OC(=O)Nc1ccccc1 | 132% (active)
34 | C[C@H]1CN([C@@H](C)CO)C(=O)c2cccc(NS(=O)(=O)c3ccc(Cl)cc3)c2O[C@@H]1CN(C)Cc1ccc(Oc2ccccc2)cc1 | 23.2% (inactive)
35 | COc1ccc(NC(=S)NCC(c2ccccc2)c2c[nH]c3ccccc23)cc1 (configuration not stated) | 4.82% (inactive)
36 | COc1ccc(NC(=O)N(C)C[C@@H]2Oc3ncc(-c4cccc(OC)c4)cc3C(=O)N([C@H](C)CO)C[C@@H]2C)cc1 | 69.6% (inactive)
37 | CN1CCN(CC(O)COc2ccc3ccccc3c2)CC1 (configuration not stated) | -2.48% (inactive)
38 | C[C@@H]1CN([C@H](C)CO)C(=O)c2cc(NC(=O)NC3CCCCC3)ccc2O[C@H]1CN(C)S(C)(=O)=O | -3.72% (inactive)
39 | CCCn1c2ccccc2c2nnc(SCC(=O)Nc3cccc4ccccc34)nc21 | 91.7% (active)
40 | CC(CN1CCCC1)OC(=O)c1cc(C(C)(C)C)cc(C(C)(C)C)c1 (configuration not stated) | 21.6% (inactive)
41 | C[C@@H]1CN([C@H](C)CO)C(=O)Cc2cc(NS(=O)(=O)c3cn(C)cn3)ccc2O[C@@H]1CN(C)C(=O)Nc1ccccc1 | -5.68% (inactive)
42 | CCC(C(=O)Nc1ccc(OC)c(OC)c1)n1c(C)c2cnn(-c3ccccc3)c(=O)c2c1C (configuration not stated) | 6.12% (inactive)
43 | COC(=O)/C=C1\SC(=NC(=O)c2ccc(F)cc2)NC1=O | 1.03% (inactive)
44 | CCCN(c1ccccc1OC)S(=O)(=O)c1cc(Br)cnc1N | 1.12% (inactive)
45 | O=c1c2ccccc2nc(SCc2cccc(F)c2)n1C1CC1 | 17.8% (inactive)
46 | C[C@@H]1CN([C@H](C)CO)C(=O)Cc2cc(NS(=O)(=O)c3cccs3)ccc2O[C@@H]1CN(C)Cc1ccc(C(=O)O)cc1 | 11.6% (inactive)
47 | C[C@H](CO)N1C[C@H](C)[C@H](CN(C)C(=O)NC2CCCC2)Oc2ncc(-c3ccc(F)cc3)cc2C1=O | 14.3% (inactive)
